Source: PubChem BioAssay (NCI)
This is part of a sample that, as a whole, favours compounds with a hit. Of some 83,000 tested, about 20% had one in any assay.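 Results are percent growth after 48 hours of single-concentration exposure. 100 means growth as in untreated cells, lower positive values show inhibition; negative values down to -100 show cell death.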 Active and inactive are the calls of the source. Rule for the calls: active = growth percent below 10; inactive = the rest.

Assays:
Assay in all cases: NCI-60 one-dose screen, 48 h (100 = growth as untreated, 0 = no growth, -100 = all killed)
Details in all cases: 10 µM unless noted
NCI-H23 lung = system: NCI-H23 lung
NCI-H226 lung = system: NCI-H226 lung
NCI-H322M lung = system: NCI-H322M lung
HOP-62 NSCLC = system: HOP-62 NSCLC
NCI-H460 lung = system: NCI-H460 lung
NCI-H522 lung = system: NCI-H522 lung
A549/ATCC NSCLC = system: A549/ATCC NSCLC
786-0 renal = system: 786-0 renal
DU-145 prostate = system: DU-145 prostate
K-562 leukemia = system: K-562 leukemia
MDA-MB-231 breast = system: MDA-MB-231 breast
SF-268 CNS = system: SF-268 CNS
SF-295 CNS = system: SF-295 CNS
SF-539 CNS = system: SF-539 CNS
UACC-257 melanoma = system: UACC-257 melanoma
M14 melanoma = system: M14 melanoma
HCT-15 colon = system: HCT-15 colon
MALME-3M melanoma = system: MALME-3M melanoma
RXF 393 renal = system: RXF 393 renal

SMILES	growth (NCI-H23 lung)	growth (NCI-H226 lung)	growth (NCI-H322M lung)	growth (HOP-62 NSCLC)	growth (NCI-H460 lung)	growth (NCI-H522 lung)	growth (A549/ATCC NSCLC)	growth (786-0 renal)	growth (DU-145 prostate)	growth (K-562 leukemia)	growth (MDA-MB-231 breast)	growth (SF-268 CNS)	growth (SF-295 CNS)	growth (SF-539 CNS)	growth (UACC-257 melanoma)	growth (M14 melanoma)	growth (HCT-15 colon)	growth (MALME-3M melanoma)	growth (RXF 393 renal)
COc1ccc(-c2csc(NC(=O)c3cc(O)c(O)c(O)c3)n2)cc1	78.5% (inactive)	82.3% (inactive)	76.9% (inactive)	64.8% (inactive)	53.7% (inactive)	-22.9% (active)	58.6% (inactive)	64.4% (inactive)	65.2% (inactive)	44.8% (inactive)	56% (inactive)	54.5% (inactive)	73.4% (inactive)	62.7% (inactive)	87.3% (inactive)	63.2% (inactive)	30.4% (inactive)		
Cc1nc(N)[nH]c(=O)c1C	97.4% (inactive)	97% (inactive)	96.6% (inactive)	103% (inactive)	106% (inactive)	102% (inactive)	103% (inactive)	103% (inactive)	109% (inactive)	86.9% (inactive)	102% (inactive)	114% (inactive)		107% (inactive)	87% (inactive)		122% (inactive)	156% (inactive)	104% (inactive)
COc1cc(-c2cc(C(=O)Nc3nc4ccccc4s3)nc3cc(-c4ccccc4)nn23)cc(OC)c1OC	49.1% (inactive)	70.2% (inactive)	90.9% (inactive)	46.6% (inactive)	79.3% (inactive)	18.8% (inactive)	77.5% (inactive)	81.6% (inactive)	51.5% (inactive)	53.2% (inactive)	66.1% (inactive)		53% (inactive)	4.14% (active)	59.1% (inactive)	26.3% (inactive)	85.3% (inactive)	28.5% (inactive)	66.7% (inactive)
COc1cc(/C=C/C(=O)c2c(-c3ccc(Cl)cc3)nc3sc(C)nn23)cc(OC)c1OC	84.3% (inactive)	68.3% (inactive)	87.5% (inactive)	98.8% (inactive)	97.2% (inactive)	-20.1% (active)	83.8% (inactive)	81.4% (inactive)	90.2% (inactive)	31.1% (inactive)	72.2% (inactive)	88.6% (inactive)	76.2% (inactive)	95.8% (inactive)	81.9% (inactive)		60.2% (inactive)		
C=C1c2c(C)nn(-c3ccc(C#CCOC4OC(CO)C(O)C(O)C4O)cc3)c2N(C)C23C[C@H]1C1(C)c4c(C)nn(-c5ccc(C#CCOC6OC(CO)C(O)C(O)C6O)cc5)c4N(C)C(C)(C[C@H]12)C3 (some centres not stated)	12.4% (inactive)	23.4% (inactive)	1.68% (active)	3.61% (active)	-45.9% (active)	-3.82% (active)	24.9% (inactive)	17.2% (inactive)	16.9% (inactive)	9.32% (active)	5.4% (active)	7.57% (active)		-15.3% (active)	34.2% (inactive)	0.248% (active)	21.7% (inactive)	5.2% (active)	37.5% (inactive)
Cc1c(C(N)=O)sc2ncn(CC(=O)Nc3ccc(Cl)cc3)c(=O)c12	110% (inactive)	105% (inactive)	114% (inactive)	97% (inactive)	110% (inactive)	141% (inactive)	106% (inactive)	104% (inactive)	126% (inactive)	96.8% (inactive)	108% (inactive)	119% (inactive)		108% (inactive)	148% (inactive)		117% (inactive)		105% (inactive)
Cc1c(C(N)=O)sc2nc(SCC(=O)Nc3ccc(Cl)cc3)n(-c3ccccc3)c(=O)c12	106% (inactive)	108% (inactive)	105% (inactive)	109% (inactive)	106% (inactive)	89.2% (inactive)	116% (inactive)	104% (inactive)	120% (inactive)	84.2% (inactive)	93.1% (inactive)	101% (inactive)		110% (inactive)	104% (inactive)	104% (inactive)	121% (inactive)	159% (inactive)	95.8% (inactive)
COc1ccc(-c2cc(Cc3cccs3)c(=O)n(Cn3cncn3)n2)cc1	102% (inactive)	96.3% (inactive)	100% (inactive)	110% (inactive)	112% (inactive)	91.6% (inactive)	97.3% (inactive)	104% (inactive)	124% (inactive)	98.3% (inactive)	87.5% (inactive)	110% (inactive)	98.9% (inactive)	101% (inactive)	105% (inactive)	107% (inactive)	101% (inactive)		110% (inactive)
COc1ccc(/C=C/C(=O)Nc2cccnc2Nc2ccc(F)cc2)cc1	93.6% (inactive)	85.5% (inactive)	101% (inactive)	117% (inactive)	108% (inactive)	92.5% (inactive)	84.6% (inactive)	95.6% (inactive)	118% (inactive)		91.7% (inactive)	112% (inactive)	87.9% (inactive)	93.7% (inactive)	97.9% (inactive)	103% (inactive)	102% (inactive)	122% (inactive)	102% (inactive)
COc1cc(/C=C/c2nnc(-c3cc(-c4ccccc4)n[nH]3)o2)cc(OC)c1OC	92.6% (inactive)	100% (inactive)	106% (inactive)	102% (inactive)	107% (inactive)	85.4% (inactive)	97.5% (inactive)	118% (inactive)	108% (inactive)	98.2% (inactive)	111% (inactive)		105% (inactive)	92.6% (inactive)	105% (inactive)	127% (inactive)	102% (inactive)	98.3% (inactive)	111% (inactive)
Oc1[nH]c2ccc(Cl)cc2c1/C=c1/ccc2c(c1)N=C(c1ccc(C(F)(F)F)cc1)N=2	67.2% (inactive)	88.7% (inactive)	84.3% (inactive)	71.5% (inactive)	39.2% (inactive)	45.7% (inactive)	70.5% (inactive)	16.7% (inactive)	70% (inactive)	26.9% (inactive)	83.4% (inactive)		40.9% (inactive)	80.1% (inactive)	66% (inactive)	54.4% (inactive)	54.1% (inactive)	69.2% (inactive)	5.23% (active)
Clc1ccccc1[C@@H]1C[C@@H]2Cc3cc(Br)c4ccccc4c3N1O2	50.8% (inactive)	73.5% (inactive)	61% (inactive)	54.3% (inactive)	18.1% (inactive)	20% (inactive)	48% (inactive)	56.1% (inactive)	61% (inactive)	10% (inactive)	39% (inactive)	46.1% (inactive)	24.6% (inactive)	6.71% (active)	47.4% (inactive)	20.8% (inactive)	35.7% (inactive)		39.3% (inactive)
ClC1C2CC(c3ccccc32)C1Cl (configuration not stated)	106% (inactive)	109% (inactive)	123% (inactive)	129% (inactive)	110% (inactive)	100% (inactive)	110% (inactive)	103% (inactive)	118% (inactive)		107% (inactive)	110% (inactive)	123% (inactive)	95.8% (inactive)	112% (inactive)	103% (inactive)	109% (inactive)	126% (inactive)	110% (inactive)
C=C(C)[C@H]1CC/C(C)=C/CC[C@]2(C)O[C@H]2CC/C(COC(C)=O)=C\C1=O	103% (inactive)	130% (inactive)	87.3% (inactive)	102% (inactive)	116% (inactive)	109% (inactive)	37.7% (inactive)	92.1% (inactive)	140% (inactive)	95.8% (inactive)	98.4% (inactive)	115% (inactive)		117% (inactive)	128% (inactive)	105% (inactive)	109% (inactive)		105% (inactive)
C=C(C)[C@@H]1C/C=C(/C=O)CC[C@@H]2O[C@@]2(C)CC/C=C(\C)CC1	116% (inactive)	98.9% (inactive)	91% (inactive)	110% (inactive)	98.7% (inactive)	186% (inactive)	104% (inactive)	106% (inactive)	112% (inactive)	136% (inactive)	111% (inactive)	112% (inactive)		105% (inactive)	141% (inactive)	115% (inactive)	105% (inactive)		104% (inactive)
COc1cc(OC)c2cc(C(=O)O)c(=O)oc2c1	96.8% (inactive)	96.8% (inactive)	79.8% (inactive)	103% (inactive)	95.3% (inactive)	97.3% (inactive)	123% (inactive)	83.9% (inactive)	129% (inactive)	95.1% (inactive)	94.3% (inactive)	110% (inactive)		102% (inactive)	76% (inactive)	103% (inactive)	106% (inactive)	113% (inactive)	105% (inactive)
O=C(C(=O)N1CCCCC1)c1ccc(OC2OC(CO)C(O)C(O)C2O)cc1 (configuration not stated)	101% (inactive)	102% (inactive)	116% (inactive)	104% (inactive)	114% (inactive)	85.3% (inactive)	101% (inactive)	106% (inactive)	115% (inactive)		110% (inactive)	105% (inactive)	125% (inactive)	100% (inactive)	106% (inactive)	99.1% (inactive)	108% (inactive)	101% (inactive)	104% (inactive)
C/C(=N/N=C(N)N)c1ccc(N)cc1	100% (inactive)	102% (inactive)	79.2% (inactive)	91.5% (inactive)	106% (inactive)	91.5% (inactive)	103% (inactive)	96% (inactive)	107% (inactive)	94.6% (inactive)	104% (inactive)	114% (inactive)		96.3% (inactive)	150% (inactive)	95.9% (inactive)	115% (inactive)	115% (inactive)	98.5% (inactive)
CCOc1nc(-c2ccccc2)cc2c(O)c(C(=O)n3nc(C)cc3C)[nH]c(=O)c12	97.6% (inactive)	91.8% (inactive)	103% (inactive)	105% (inactive)	107% (inactive)	104% (inactive)	102% (inactive)	100% (inactive)	111% (inactive)	86.7% (inactive)	112% (inactive)	99% (inactive)	101% (inactive)	101% (inactive)	112% (inactive)	102% (inactive)	100% (inactive)	102% (inactive)	
COc1cc2c(cc1OC)C1CCN3C(=O)CCC3N1CC2 (configuration not stated)	99.3% (inactive)	113% (inactive)	124% (inactive)	121% (inactive)	107% (inactive)	107% (inactive)	113% (inactive)	103% (inactive)	111% (inactive)		116% (inactive)	103% (inactive)	113% (inactive)	118% (inactive)	108% (inactive)	116% (inactive)	110% (inactive)	117% (inactive)	106% (inactive)
